ChEMBL document CHEMBL3433997, “St. Jude Leishmania screening dataset” (2016)

What follows are molecules tested against Solute carrier family 2, facilitated glucose transporter member 1 (Homo sapiens) (UniProt P11166) (assay: ST_JUDE_LEISH: Cytotoxicity at 2uM final concentration against transgenic Leishmania Mexicana promastigotes LmGLUT1 that are glucose transport deficient and complemented with the human glucose transporter GLUT1. Activity is measured by DNA content using SYBR green in vitro).
Chain of Solute carrier family 2, facilitated glucose transporter member 1 (Homo sapiens) (P11166 whole entry): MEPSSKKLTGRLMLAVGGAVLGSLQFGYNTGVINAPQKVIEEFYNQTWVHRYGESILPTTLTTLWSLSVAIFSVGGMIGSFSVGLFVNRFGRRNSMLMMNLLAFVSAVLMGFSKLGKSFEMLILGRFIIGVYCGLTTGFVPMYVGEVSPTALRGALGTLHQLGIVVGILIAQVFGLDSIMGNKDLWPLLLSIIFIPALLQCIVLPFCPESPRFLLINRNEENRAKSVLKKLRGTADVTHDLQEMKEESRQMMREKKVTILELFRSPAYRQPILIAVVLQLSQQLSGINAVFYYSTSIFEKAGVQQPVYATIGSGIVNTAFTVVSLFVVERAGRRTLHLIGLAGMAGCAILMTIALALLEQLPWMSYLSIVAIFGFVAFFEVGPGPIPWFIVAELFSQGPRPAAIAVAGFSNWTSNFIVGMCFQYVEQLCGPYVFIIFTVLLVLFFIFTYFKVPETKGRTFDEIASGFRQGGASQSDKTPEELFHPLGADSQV
Format: functional

SMILES	inhibition
CC(C)n1cc(CN2CCCC(C(=O)Nc3cccc(-c4cc5ccccc5[nH]4)c3)C2)cn1 (stereo not given)	2.2%
Clc1ccc(-c2nc(-c3ccncc3)c[nH]2)cc1Cl	0.68%
CCCc1cc(N2CCC(c3ccccc3)(N3CCCCC3)CC2)nc(Nc2ccc(OC)cc2)n1	15.7%
CCc1cn2c3c(cc(C(=O)N[C@@H](Cc4ccccc4)[C@H](O)CNC(C)(C)c4cccc(OC)c4)cc13)N(C)S(=O)(=O)C2	1.01%
Cc1ccc(C2(C)CC(C)(C)N(C(=O)COc3ccc4ccccc4c3)c3ccccc32)cc1 (stereo not given)	-1.77%
CCCc1cc(NCC)nc(Nc2ccc(C)cc2)n1	23.6%
COc1cc(Cc2cnc(N)nc2N)ccc1OCc1ccc(-c2csnn2)cc1	9.75%
CCNc1cc(C(=O)N[C@@H](Cc2ccccc2)[C@H](O)CNC(CC)c2cccc(Cl)c2)cc(N2CCCC2=O)c1 (stereo not given in full)	3.51%
NC1CCN(c2nc(NCCCc3ccc(O)cc3)nc(NCc3cccc4ccccc34)n2)CC1	0.21%
CCCCN(C(=O)c1ccccc1C)c1nnc(-c2ccccc2C)s1	2.08%
Cc1noc(C)c1-c1ccc(C(=C2CCCCCC2)c2ccc(O)cc2)cc1	3.18%
CCOc1cc(CC)ccc1C1CCN(CCN2CCC(NC(=O)c3ccc(-c4ccc(C#N)cc4)cc3)CC2)CC1	-0.43%
COc1ccc(Nc2ncc(Cl)c(Nc3cccnc3C(N)=O)n2)cc1N1CCN(C)CC1	89.9%
COc1cc2nc(NCCCO)nc(Nc3ccc(Oc4ccccc4)cc3)c2cc1OC	6.51%
Cc1cc(NCCC(=O)NCc2cccc(F)c2)nc(NCCc2ccc(F)cc2)n1	5.01%
COc1cccc(O)c1CN1CCC2(CCCN(Cc3ccc(F)cc3)C2)C1 (stereo not given)	1.04%
CC(Oc1cc(-n2cnc3ccc(NC(=O)CCN4CCCCC4)cc32)sc1C(N)=O)c1ccccc1Cl (stereo not given)	16.8%
CN1CCN(CCCN(Cc2cccc(-c3cccc(CNCc4ccc5c(c4)OCO5)c3)c2)C(=O)CCC2CCCC2)CC1	16.7%
c1cc(CNCC2CCN(CC3CCCCC3)CC2)cc(-n2ccnc2)c1	-1.01%
NC1=NC(c2ccccc2)N(c2ccc(Cl)c(Cl)c2)C(N)=N1 (stereo not given)	9.2%

SMILES	inhibition
O=C(Nc1ccc(Cl)c(Cl)c1)N1CCc2ccc(OCCCN3CCCCC3)cc2CC1	17.5%
Cc1ccc(NC(=O)c2ccc3ncccc3c2)cc1OC1CCN(Cc2ccc(F)cc2)CC1	6.67%
CCc1cn(CCCOC)c2ccc(C(=O)N[C@@H](Cc3ccccc3)[C@H](O)CNCc3cccc(C(F)(F)F)c3)cc12	3.43%
O=C(Nc1ccc(Cl)cc1)c1ccc(CN2CCCN(Cc3ccc(F)cc3)CC2)cc1	5.91%
COc1ccc2nccc([C@@H](O)CN3CCC(NC(=O)/C=C/c4ccc5cc(C)[nH]c5c4)CC3)c2c1	3.96%
COc1ccc(Nc2ccnc3cc(Cl)ccc23)cc1OC	10.1%
O=C(NC1CCN(Cc2ccccc2)CC1)c1csc2nc(-c3ccc(Cl)cc3)cn12	4.09%
COCCn1c(-c2cccc(Cl)c2)nn(-c2ccc([N+](=O)[O-])cc2Cl)c1=S	4.03%
Cc1nc(C(C)Nc2nncc(-c3ccc(Cl)cc3)n2)cs1 (stereo not given)	1.13%
O=[N+]([O-])c1cc(/C=N/Nc2nc3ccccc3[nH]2)ccc1O	8.03%
O=C(Nc1cccc(CN2CCCN(CC3CCCCC3)CC2)c1)c1cc2ccccc2s1	1.81%
CCN1CCC(N(Cc2ccc(-c3ccc(Cl)cc3)cc2)C(=O)Cn2c(CCc3cccc(F)c3F)cc(=O)c3ccccc32)CC1	9.18%
CN1CCN(CCCN(Cc2ccc(-c3cccc(CNCc4ccc5c(c4)OCO5)c3)cc2)C(=O)NC2CCCCC2)CC1	4.38%
Cc1cc(OCCCN2CCC(NS(=O)(=O)c3cc(Br)c(Cl)s3)CC2)c2ccccc2n1	-1.11%
COc1ccc(-c2cn3c(C(=O)Nc4ccccc4Cl)c(-c4ccccc4)c4c3n2CCCC4)cc1	0.33%
O=C(Nc1ccc([N+](=O)[O-])cc1)Nc1cc(C(F)(F)F)ccc1F	0.91%
O=c1cc(NCCCNCc2cc(C(F)(F)F)ccc2Cl)[nH]c2ccccc12	-0.91%
CN(c1ccccc1C(=O)Nc1cc(Cl)ccc1Oc1ccccc1)S(=O)(=O)c1ccccc1	5.06%
Cc1cc(N2C(N)=NC(N)=NC2(C)C)ccc1Cl	0.08%
COc1cc2nc(N3CCC(CNC(=O)c4ccc(-c5cccc(C#N)c5)cc4)CC3)nc(N)c2cc1OC	3.6%

The molecules below were run against Hexose transporter 1 (Plasmodium falciparum) (UniProt O97467) (assay: ST_JUDE_LEISH: Cytotoxicity at 2uM final concentration against transgenic Leishmania Mexicana promastigotes LmPfHT that are glucose transport deficient and complemented with the Plasmodium falciparum hexose transporter. Activity is measured by DNA content using SYBR green in vitro).
Format: functional

SMILES	inhibition
CC(C)n1cc(CN2CCCC(C(=O)Nc3cccc(-c4cc5ccccc5[nH]4)c3)C2)cn1 (stereo not given)	-0.11%
Clc1ccc(-c2nc(-c3ccncc3)c[nH]2)cc1Cl	0.78%
CCCc1cc(N2CCC(c3ccccc3)(N3CCCCC3)CC2)nc(Nc2ccc(OC)cc2)n1	16.5%
CCc1cn2c3c(cc(C(=O)N[C@@H](Cc4ccccc4)[C@H](O)CNC(C)(C)c4cccc(OC)c4)cc13)N(C)S(=O)(=O)C2	1.91%
Cc1ccc(C2(C)CC(C)(C)N(C(=O)COc3ccc4ccccc4c3)c3ccccc32)cc1 (stereo not given)	-1.69%
CCCc1cc(NCC)nc(Nc2ccc(C)cc2)n1	7.16%
COc1cc(Cc2cnc(N)nc2N)ccc1OCc1ccc(-c2csnn2)cc1	9.64%
CCNc1cc(C(=O)N[C@@H](Cc2ccccc2)[C@H](O)CNC(CC)c2cccc(Cl)c2)cc(N2CCCC2=O)c1 (stereo not given in full)	-0.75%
NC1CCN(c2nc(NCCCc3ccc(O)cc3)nc(NCc3cccc4ccccc34)n2)CC1	-3.11%
CCCCN(C(=O)c1ccccc1C)c1nnc(-c2ccccc2C)s1	1.53%
Cc1noc(C)c1-c1ccc(C(=C2CCCCCC2)c2ccc(O)cc2)cc1	3.88%
CCOc1cc(CC)ccc1C1CCN(CCN2CCC(NC(=O)c3ccc(-c4ccc(C#N)cc4)cc3)CC2)CC1	0.77%
COc1ccc(Nc2ncc(Cl)c(Nc3cccnc3C(N)=O)n2)cc1N1CCN(C)CC1	92.6%
COc1cc2nc(NCCCO)nc(Nc3ccc(Oc4ccccc4)cc3)c2cc1OC	6.09%
Cc1cc(NCCC(=O)NCc2cccc(F)c2)nc(NCCc2ccc(F)cc2)n1	3.24%
COc1cccc(O)c1CN1CCC2(CCCN(Cc3ccc(F)cc3)C2)C1 (stereo not given)	2.73%
CC(Oc1cc(-n2cnc3ccc(NC(=O)CCN4CCCCC4)cc32)sc1C(N)=O)c1ccccc1Cl (stereo not given)	9.84%
CN1CCN(CCCN(Cc2cccc(-c3cccc(CNCc4ccc5c(c4)OCO5)c3)c2)C(=O)CCC2CCCC2)CC1	12.2%
c1cc(CNCC2CCN(CC3CCCCC3)CC2)cc(-n2ccnc2)c1	-0.61%
NC1=NC(c2ccccc2)N(c2ccc(Cl)c(Cl)c2)C(N)=N1 (stereo not given)	7.89%

SMILES	inhibition
O=C(Nc1ccc(Cl)c(Cl)c1)N1CCc2ccc(OCCCN3CCCCC3)cc2CC1	16.2%
Cc1ccc(NC(=O)c2ccc3ncccc3c2)cc1OC1CCN(Cc2ccc(F)cc2)CC1	3.46%
CCc1cn(CCCOC)c2ccc(C(=O)N[C@@H](Cc3ccccc3)[C@H](O)CNCc3cccc(C(F)(F)F)c3)cc12	2.52%
O=C(Nc1ccc(Cl)cc1)c1ccc(CN2CCCN(Cc3ccc(F)cc3)CC2)cc1	1.23%
COc1ccc2nccc([C@@H](O)CN3CCC(NC(=O)/C=C/c4ccc5cc(C)[nH]c5c4)CC3)c2c1	3.03%
COc1ccc(Nc2ccnc3cc(Cl)ccc23)cc1OC	10.7%
O=C(NC1CCN(Cc2ccccc2)CC1)c1csc2nc(-c3ccc(Cl)cc3)cn12	2.67%
COCCn1c(-c2cccc(Cl)c2)nn(-c2ccc([N+](=O)[O-])cc2Cl)c1=S	6.65%
Cc1nc(C(C)Nc2nncc(-c3ccc(Cl)cc3)n2)cs1 (stereo not given)	0.17%
O=[N+]([O-])c1cc(/C=N/Nc2nc3ccccc3[nH]2)ccc1O	8.49%
O=C(Nc1cccc(CN2CCCN(CC3CCCCC3)CC2)c1)c1cc2ccccc2s1	0.88%
CCN1CCC(N(Cc2ccc(-c3ccc(Cl)cc3)cc2)C(=O)Cn2c(CCc3cccc(F)c3F)cc(=O)c3ccccc32)CC1	5.52%
CN1CCN(CCCN(Cc2ccc(-c3cccc(CNCc4ccc5c(c4)OCO5)c3)cc2)C(=O)NC2CCCCC2)CC1	1.35%
Cc1cc(OCCCN2CCC(NS(=O)(=O)c3cc(Br)c(Cl)s3)CC2)c2ccccc2n1	-0.46%
COc1ccc(-c2cn3c(C(=O)Nc4ccccc4Cl)c(-c4ccccc4)c4c3n2CCCC4)cc1	0.92%
O=C(Nc1ccc([N+](=O)[O-])cc1)Nc1cc(C(F)(F)F)ccc1F	1.47%
O=c1cc(NCCCNCc2cc(C(F)(F)F)ccc2Cl)[nH]c2ccccc12	0.29%
CN(c1ccccc1C(=O)Nc1cc(Cl)ccc1Oc1ccccc1)S(=O)(=O)c1ccccc1	4.53%
Cc1cc(N2C(N)=NC(N)=NC2(C)C)ccc1Cl	-0.81%
COc1cc2nc(N3CCC(CNC(=O)c4ccc(-c5cccc(C#N)c5)cc4)CC3)nc(N)c2cc1OC	2.28%
